Molecules are shown by their SMILES. Records with an inconclusive call do not appear. Where a call stands in place of a potency, no number is given. Active and inactive are the calls of the source. Calls come from the whole dose curve; as a rule, active = well fitted inhibition curve with a large enough effect; inconclusive = small, poorly fitted or top-dose-only effect; inactive = no such curve, though single readings can be large or run the other way.
Potency is the fitted concentration of half-maximal effect.

The nature of this test: Acumen qHTS Assay for Inhibitors of the mTORC1 Signaling Pathway in WT MEF Cells: Hit Validation. Note: nearly all actives have a fitted effect of over 60% in size. The settings on record: Acumen imaging; series mostly up to 37.3 µM. In short, it runs like this: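 Read-out is immunofluorescent phospho-rpS6 (Ser235/236) normalised to PI-stained cell number, reported as % active cells using a 7.5 nM rapamycin threshold. Cells: WT or Tsc2-/-, p53-/- MEFs, compound-exposed 24 h at 37C; PI count also tracks viability.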
For orientation: In qHTS, concentration-response curves come from the screen itself.
`CCc1ccc(OCC(=O)Nc2ccc3oc(-c4ccc(OC)cc4)nc3c2)cc1`: the Potency result was “inactive”. In the case of `COc1cccc(-c2cc(C(=O)Nc3cnn(Cc4ccc(Cl)cc4Cl)c3)no2)c1`, the Potency entry is “inactive”. As for `CC(C)CCNc1nc(Nc2ccccc2)c2cnn(C)c2n1`, the Potency entry is “inactive”. With `COc1ccc(Cn2c(C(=O)O)c(CNCc3ccccc3F)c3ccc(OC)cc32)cc1` the entry was “inactive”. As for `Cc1cccc(Oc2coc3cc(OCC(=O)NC4CCCCC4)ccc3c2=O)c1`, the Potency result is “inactive”. Consider `C=CCNC1=C2C[C@@H](C)C[C@H](OC)[C@H](O)[C@@H](C)/C=C(\C)[C@H](OC(N)=O)[C@@H](OC)/C=C\C=C(/C)C(=O)NC(=CC1=O)C2=O`, for which the Potency is 0.515 µM (active).

`Cc1ccc(Nc2nc(C(N)=O)c(NC(=O)c3ccccc3Br)s2)cc1`: the Potency is 3.69 µM (active). Take `CC(C)c1nnc(NC(=O)c2nc(S(=O)(=O)Cc3ccccc3)ncc2Cl)s1`: the Potency is 5.21 µM (active). Regarding `COCCCNC(=O)c1ccc(CSc2nc3cccnc3n2Cc2ccc(OC)cc2)cc1`, the Potency entry is “inactive”. On to `C#CC(C)(CC)NC(=O)Cn1nnc(-c2ccc(OCc3c(F)cccc3Cl)cc2)n1` (stereo not given), for which the Potency entry was “inactive”. For the compound `COc1ccc(NC(=O)CSc2nc3ccccc3nc2N2CCC(C)CC2)cc1`, the Potency result was “inactive”.

For the compound `Cc1ccc(S(=O)(=O)c2nnn3c2nc(NC2CCCCC2)c2sccc23)cc1C`, the Potency result was “inactive”. For the compound `COc1ccc(C(=O)N2CCN(C(=O)COc3ccc(Br)cc3)CC2)cc1OC`, the Potency result was “inactive”.

Turning to `Cc1ccc(CNS(=O)(=O)c2cc(C(=O)Nc3cccc(C(F)(F)F)c3)ccc2F)cc1`, the Potency result is “inactive”.

For `CCn1c(CN2CCC(C)CC2)nc2cc(NC(=O)c3ccccc3[N+](=O)[O-])ccc21`, the Potency result was “inactive”. As to `Cc1cccc(CSc2cn(CC(=O)N3CCCCCC3)c3ccccc23)c1`, the Potency result was “inactive”.

On to `Cn1nnnc1SCCCNCc1cc(Cl)ccc1OCc1ccc(F)cc1`, for which the Potency entry was “inactive”. For the compound `CCCCOc1ccc(Cn2c(=O)sc3ccccc32)cc1`, the Potency result is “inactive”. Consider `Cc1ccc(NC(=O)Nc2cccs2)c(C)c1`, for which the Potency entry is “inactive”. The same measure for `NS(=O)(=O)c1cc(C(=O)O)c(NCc2ccco2)cc1Cl`: “inactive”. With `O=C(NCCN1CCN(c2cccc(Cl)c2)CC1)Nc1ccccc1C(F)(F)F` the entry was “inactive”; with `CC(C)N(C(=O)Cn1cc(S(=O)(=O)Cc2ccc(Cl)cc2)c2ccccc21)C(C)C`, “inactive”. `Cc1cccc(CS(=O)(=O)c2ncc(Cl)c(C(=O)NCc3ccccc3)n2)c1`: the Potency is 13.1 µM (active).

For the compound `CS(=O)c1ccc(-c2nc(-c3ccc(F)cc3)c(-c3ccncc3)[nH]2)cc1` (stereo not given), the Potency entry was “inactive”. With `CCCCS(=O)(=O)c1nc(-c2ccc(Br)cc2)cc(-c2ccccc2)c1C#N` the figure was 5.21 µM (active); with `COc1ccc(-n2ncc3c(NCCCOC(C)C)ncnc32)cc1`, “inactive”. Regarding `CCCCN(CC)CCNC(=O)C1CCN(c2nnc(C)c3c(C)n(-c4ccc(C)cc4)nc23)CC1`, the Potency result is “inactive”.

On to `O=C(NCC1CCN(Cc2cccc(Cl)c2)CC1)Nc1ccc(F)c(Cl)c1`, for which the Potency result was “inactive”. Regarding `COc1cccc(C2CC(=O)Nc3cc4c(cc32)OCCO4)c1OC` (stereo not given), the Potency result was “inactive”.

`Cc1oc(-c2ccccc2F)nc1Cn1c(SCc2cccc(Cl)c2)nc2ccncc21`: the Potency result is “inactive”. With `COc1ccc(CC(=O)Nc2sc3c(c2C(=O)Nc2ccccc2)CCCCC3)cc1` the figure was 13.1 µM (active); with `Cc1ccccc1C(=O)N1CCN(CCc2ccccn2)CC1`, “inactive”; with `Cc1cccc(CS(=O)(=O)c2ncc(Cl)c(C(=O)Nc3nnc(C(C)C)s3)n2)c1`, 14.7 µM (active). Take `CCOC(=O)c1ccc(NC(=O)c2nc(S(=O)(=O)Cc3ccccc3)ncc2Cl)cc1`: the Potency was 6.56 µM (active).

For the compound `CCC(C(=O)N1CCN(c2cccc(C)c2C)CC1)n1nc(C)c2sc3ccccc3c2c1=O` (stereo not given), the Potency entry was “inactive”. The same measure for `O=C(CCCn1c(=O)c2ccccc2n(Cc2cccc(Cl)c2)c1=O)NCCc1ccc(Cl)cc1`: “inactive”. For `COc1cc(CN(C(=O)COc2ccc(C)c(C)c2)c2ccccn2)cc(OC)c1OC`, the Potency entry is “inactive”. In the case of `CCc1ccc(NC(=O)Cn2c(=O)n(-c3ccc(OC)cc3)c(=O)c3ccc(C(=O)NCc4ccc(C)cc4)cc32)cc1`, the Potency was 10.4 µM (active). Consider `CCS(=O)(=O)c1ncc(Cl)c(C(=O)N2CCN(c3cccc(Cl)c3)CC2)n1`, for which the Potency was 2.61 µM (active). As to `CC(C)N(C(=O)CSc1nc2ccc(Cl)cc2[nH]1)c1ccccc1`, the Potency result was “inactive”.

The values are drawn from PubChem BioAssay AID651789 (National Center for Advancing Translational Sciences (NCATS), 2012).
